Legend:
[1] = target: Protein kinase C eta type (Homo sapiens) (UniProt P24723); details: at 1 µM
[2] = target: Protein kinase C eta type (Homo sapiens) (UniProt P24723); details: at 10 µM
[3] = target: Protein kinase C theta type (Homo sapiens) (UniProt Q04759); details: at 1 µM
[4] = target: Protein kinase C theta type (Homo sapiens) (UniProt Q04759); details: at 10 µM
[5] = target: T1, Protein kinase C iota type (Homo sapiens) (UniProt P41743); details: at 1 µM
T1 sequence (whole entry): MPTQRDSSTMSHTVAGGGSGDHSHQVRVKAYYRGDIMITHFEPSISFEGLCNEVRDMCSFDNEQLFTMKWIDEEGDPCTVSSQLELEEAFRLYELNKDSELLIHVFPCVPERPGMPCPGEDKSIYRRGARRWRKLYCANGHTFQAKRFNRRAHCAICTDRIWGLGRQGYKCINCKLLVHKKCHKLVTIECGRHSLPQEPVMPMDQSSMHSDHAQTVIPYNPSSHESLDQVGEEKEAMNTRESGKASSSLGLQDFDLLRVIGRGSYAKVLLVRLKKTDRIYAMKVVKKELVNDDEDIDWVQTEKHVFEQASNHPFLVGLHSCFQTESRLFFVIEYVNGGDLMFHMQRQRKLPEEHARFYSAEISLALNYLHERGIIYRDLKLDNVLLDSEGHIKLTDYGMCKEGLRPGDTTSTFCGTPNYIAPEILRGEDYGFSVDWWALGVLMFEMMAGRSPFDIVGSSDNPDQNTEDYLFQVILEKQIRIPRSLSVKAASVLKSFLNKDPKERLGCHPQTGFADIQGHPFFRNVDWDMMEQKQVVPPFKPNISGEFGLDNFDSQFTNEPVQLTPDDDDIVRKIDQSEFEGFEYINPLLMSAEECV

[6] = target: T1, Protein kinase C iota type (Homo sapiens); details: at 10 µM
[7] = target: T2, Serine/threonine-protein kinase D1 (Homo sapiens) (UniProt Q15139); details: at 1 µM
T2 sequence (whole entry): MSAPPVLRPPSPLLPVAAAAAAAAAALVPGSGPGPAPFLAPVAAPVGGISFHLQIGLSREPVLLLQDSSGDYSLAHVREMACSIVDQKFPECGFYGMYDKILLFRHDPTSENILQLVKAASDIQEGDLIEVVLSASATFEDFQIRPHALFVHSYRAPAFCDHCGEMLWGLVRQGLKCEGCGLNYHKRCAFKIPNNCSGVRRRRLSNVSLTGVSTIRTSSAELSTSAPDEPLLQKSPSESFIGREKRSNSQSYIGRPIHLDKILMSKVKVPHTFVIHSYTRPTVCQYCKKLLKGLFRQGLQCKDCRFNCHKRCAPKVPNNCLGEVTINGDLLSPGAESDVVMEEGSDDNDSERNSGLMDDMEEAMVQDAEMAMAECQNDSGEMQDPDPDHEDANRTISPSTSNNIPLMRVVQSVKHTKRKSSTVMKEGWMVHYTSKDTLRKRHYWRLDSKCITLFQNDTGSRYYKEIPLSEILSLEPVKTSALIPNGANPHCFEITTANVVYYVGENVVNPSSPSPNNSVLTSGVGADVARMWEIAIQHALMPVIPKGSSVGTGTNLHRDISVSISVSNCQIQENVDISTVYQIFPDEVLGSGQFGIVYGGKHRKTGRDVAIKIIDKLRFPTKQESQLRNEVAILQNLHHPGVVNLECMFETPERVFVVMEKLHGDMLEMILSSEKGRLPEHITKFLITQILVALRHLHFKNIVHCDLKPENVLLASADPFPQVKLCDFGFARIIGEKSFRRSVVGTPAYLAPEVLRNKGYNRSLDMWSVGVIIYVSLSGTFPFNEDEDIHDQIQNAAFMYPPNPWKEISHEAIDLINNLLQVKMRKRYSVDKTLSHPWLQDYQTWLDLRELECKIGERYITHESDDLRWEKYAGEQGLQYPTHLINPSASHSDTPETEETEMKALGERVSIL

[8] = target: T2, Serine/threonine-protein kinase D1 (Homo sapiens); details: at 10 µM
[9] = target: T3, Serine/threonine-protein kinase D2 (Homo sapiens) (UniProt Q9BZL6); details: at 1 µM
T3 sequence (whole entry): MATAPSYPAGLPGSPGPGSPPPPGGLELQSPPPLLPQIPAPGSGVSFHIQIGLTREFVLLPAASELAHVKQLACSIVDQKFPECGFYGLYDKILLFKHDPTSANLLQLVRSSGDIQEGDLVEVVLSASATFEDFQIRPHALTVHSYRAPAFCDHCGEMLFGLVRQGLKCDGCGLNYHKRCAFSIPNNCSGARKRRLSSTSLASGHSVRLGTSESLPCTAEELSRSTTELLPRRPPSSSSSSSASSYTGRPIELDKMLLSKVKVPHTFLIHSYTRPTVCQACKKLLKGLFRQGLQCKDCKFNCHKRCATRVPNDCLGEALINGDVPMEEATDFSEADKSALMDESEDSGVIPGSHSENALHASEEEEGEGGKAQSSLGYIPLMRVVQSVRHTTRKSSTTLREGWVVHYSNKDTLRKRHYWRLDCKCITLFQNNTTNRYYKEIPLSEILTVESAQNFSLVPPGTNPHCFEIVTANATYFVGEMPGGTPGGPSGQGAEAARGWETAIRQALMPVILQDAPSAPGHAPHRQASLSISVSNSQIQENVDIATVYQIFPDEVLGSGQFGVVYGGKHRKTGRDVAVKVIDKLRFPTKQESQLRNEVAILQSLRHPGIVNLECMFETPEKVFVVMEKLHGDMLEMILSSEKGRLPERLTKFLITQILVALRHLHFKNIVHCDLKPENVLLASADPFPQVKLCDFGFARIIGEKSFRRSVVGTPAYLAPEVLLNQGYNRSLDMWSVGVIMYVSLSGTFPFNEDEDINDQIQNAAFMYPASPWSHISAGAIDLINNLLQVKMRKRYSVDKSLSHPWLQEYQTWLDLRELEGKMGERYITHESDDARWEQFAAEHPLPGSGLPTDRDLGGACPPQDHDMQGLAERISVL

[10] = target: T3, Serine/threonine-protein kinase D2 (Homo sapiens); details: at 10 µM
[11] = target: T4, cGMP-dependent protein kinase 1 (Homo sapiens) (UniProt Q13976); details: at 1 µM
T4 sequence (whole entry): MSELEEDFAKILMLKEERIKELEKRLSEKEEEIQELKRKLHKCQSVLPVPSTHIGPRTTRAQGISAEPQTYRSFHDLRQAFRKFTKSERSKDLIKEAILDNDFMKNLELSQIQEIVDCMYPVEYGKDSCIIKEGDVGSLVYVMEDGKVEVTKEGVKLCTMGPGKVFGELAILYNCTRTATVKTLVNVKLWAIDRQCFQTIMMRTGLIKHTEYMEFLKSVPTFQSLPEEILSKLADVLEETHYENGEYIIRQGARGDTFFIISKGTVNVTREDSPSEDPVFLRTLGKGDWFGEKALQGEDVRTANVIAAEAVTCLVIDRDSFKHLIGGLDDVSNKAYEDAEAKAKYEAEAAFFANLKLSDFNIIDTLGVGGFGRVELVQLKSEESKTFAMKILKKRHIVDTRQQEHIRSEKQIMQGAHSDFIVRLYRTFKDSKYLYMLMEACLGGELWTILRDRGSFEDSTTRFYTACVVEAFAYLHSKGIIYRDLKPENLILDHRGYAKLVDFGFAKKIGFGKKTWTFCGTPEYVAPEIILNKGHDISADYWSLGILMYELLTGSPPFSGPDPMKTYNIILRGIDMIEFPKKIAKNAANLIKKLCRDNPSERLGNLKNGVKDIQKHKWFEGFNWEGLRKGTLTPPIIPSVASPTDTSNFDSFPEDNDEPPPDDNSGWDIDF

[12] = target: T4, cGMP-dependent protein kinase 1 (Homo sapiens); details: at 10 µM
[13] = target: T4, cGMP-dependent protein kinase 1 (Homo sapiens); details: at 1 µM; remark: listed apart in the source
[14] = target: T4, cGMP-dependent protein kinase 1 (Homo sapiens); details: at 10 µM; remark: listed apart in the source
[15] = target: T5, MAP kinase-activated protein kinase 5 (Homo sapiens) (UniProt Q8IW41); details: at 1 µM
T5 sequence (whole entry): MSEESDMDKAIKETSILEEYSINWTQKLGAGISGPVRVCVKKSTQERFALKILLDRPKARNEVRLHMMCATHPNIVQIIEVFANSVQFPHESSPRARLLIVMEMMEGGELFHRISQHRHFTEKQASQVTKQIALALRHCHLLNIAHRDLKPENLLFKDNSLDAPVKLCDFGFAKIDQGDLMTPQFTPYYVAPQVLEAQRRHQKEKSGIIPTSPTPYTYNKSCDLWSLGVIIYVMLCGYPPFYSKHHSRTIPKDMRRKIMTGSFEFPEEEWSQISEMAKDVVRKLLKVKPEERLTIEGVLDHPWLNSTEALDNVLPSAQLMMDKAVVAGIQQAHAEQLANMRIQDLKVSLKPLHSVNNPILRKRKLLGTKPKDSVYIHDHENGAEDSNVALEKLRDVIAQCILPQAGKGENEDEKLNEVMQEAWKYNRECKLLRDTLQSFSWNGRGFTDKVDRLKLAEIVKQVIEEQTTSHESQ

[16] = target: T5, MAP kinase-activated protein kinase 5 (Homo sapiens); details: at 10 µM
[17] = target: Serine/threonine-protein kinase N2 (Homo sapiens) (UniProt Q16513); details: at 1 µM
Chain of Serine/threonine-protein kinase N2 (Homo sapiens) (Q16513 whole entry, looked up): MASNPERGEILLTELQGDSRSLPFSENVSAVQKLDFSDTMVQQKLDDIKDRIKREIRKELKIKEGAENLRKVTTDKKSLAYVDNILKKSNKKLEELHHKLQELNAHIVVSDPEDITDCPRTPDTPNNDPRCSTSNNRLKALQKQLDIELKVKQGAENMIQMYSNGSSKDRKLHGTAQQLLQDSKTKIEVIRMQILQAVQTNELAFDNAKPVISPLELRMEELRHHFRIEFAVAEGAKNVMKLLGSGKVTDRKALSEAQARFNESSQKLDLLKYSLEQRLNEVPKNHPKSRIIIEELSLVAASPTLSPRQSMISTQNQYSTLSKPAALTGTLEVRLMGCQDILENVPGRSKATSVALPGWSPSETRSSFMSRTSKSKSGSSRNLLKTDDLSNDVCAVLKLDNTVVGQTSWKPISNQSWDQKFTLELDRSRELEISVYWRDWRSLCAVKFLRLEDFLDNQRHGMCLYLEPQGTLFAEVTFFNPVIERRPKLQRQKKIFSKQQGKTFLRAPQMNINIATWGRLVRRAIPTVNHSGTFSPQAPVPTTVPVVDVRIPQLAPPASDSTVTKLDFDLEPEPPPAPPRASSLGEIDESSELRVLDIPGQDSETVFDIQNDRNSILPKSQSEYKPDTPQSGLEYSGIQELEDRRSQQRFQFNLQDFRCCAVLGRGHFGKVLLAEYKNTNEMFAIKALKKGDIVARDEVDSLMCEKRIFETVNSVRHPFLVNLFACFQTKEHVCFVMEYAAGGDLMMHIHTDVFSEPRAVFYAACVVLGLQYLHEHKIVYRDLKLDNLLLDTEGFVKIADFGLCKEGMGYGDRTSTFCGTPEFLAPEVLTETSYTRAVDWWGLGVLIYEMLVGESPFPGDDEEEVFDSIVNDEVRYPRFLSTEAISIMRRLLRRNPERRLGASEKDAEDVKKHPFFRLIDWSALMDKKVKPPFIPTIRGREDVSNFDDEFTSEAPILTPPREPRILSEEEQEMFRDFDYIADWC

[18] = target: Serine/threonine-protein kinase N2 (Homo sapiens) (UniProt Q16513); details: at 10 µM
[19] = target: Tyrosine-protein kinase FRK (Homo sapiens) (UniProt P42685); details: at 1 µM
Chain of Tyrosine-protein kinase FRK (Homo sapiens) (P42685 whole entry): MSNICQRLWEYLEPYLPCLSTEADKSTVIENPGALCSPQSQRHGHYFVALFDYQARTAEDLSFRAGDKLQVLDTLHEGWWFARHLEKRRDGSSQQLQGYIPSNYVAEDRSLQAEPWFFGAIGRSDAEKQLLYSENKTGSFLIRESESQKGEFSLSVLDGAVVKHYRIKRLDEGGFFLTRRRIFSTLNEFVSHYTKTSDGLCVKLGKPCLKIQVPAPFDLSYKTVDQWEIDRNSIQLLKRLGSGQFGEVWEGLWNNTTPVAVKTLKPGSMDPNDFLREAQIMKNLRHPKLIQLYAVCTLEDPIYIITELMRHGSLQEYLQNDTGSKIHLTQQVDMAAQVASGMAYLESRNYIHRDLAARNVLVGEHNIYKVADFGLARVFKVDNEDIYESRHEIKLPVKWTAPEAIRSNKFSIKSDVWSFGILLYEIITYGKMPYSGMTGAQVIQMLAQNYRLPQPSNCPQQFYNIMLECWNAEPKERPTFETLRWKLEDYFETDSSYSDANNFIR

[20] = target: Tyrosine-protein kinase FRK (Homo sapiens) (UniProt P42685); details: at 10 µM

Chain of Protein kinase C theta type (Homo sapiens) (Q04759 whole entry, looked up): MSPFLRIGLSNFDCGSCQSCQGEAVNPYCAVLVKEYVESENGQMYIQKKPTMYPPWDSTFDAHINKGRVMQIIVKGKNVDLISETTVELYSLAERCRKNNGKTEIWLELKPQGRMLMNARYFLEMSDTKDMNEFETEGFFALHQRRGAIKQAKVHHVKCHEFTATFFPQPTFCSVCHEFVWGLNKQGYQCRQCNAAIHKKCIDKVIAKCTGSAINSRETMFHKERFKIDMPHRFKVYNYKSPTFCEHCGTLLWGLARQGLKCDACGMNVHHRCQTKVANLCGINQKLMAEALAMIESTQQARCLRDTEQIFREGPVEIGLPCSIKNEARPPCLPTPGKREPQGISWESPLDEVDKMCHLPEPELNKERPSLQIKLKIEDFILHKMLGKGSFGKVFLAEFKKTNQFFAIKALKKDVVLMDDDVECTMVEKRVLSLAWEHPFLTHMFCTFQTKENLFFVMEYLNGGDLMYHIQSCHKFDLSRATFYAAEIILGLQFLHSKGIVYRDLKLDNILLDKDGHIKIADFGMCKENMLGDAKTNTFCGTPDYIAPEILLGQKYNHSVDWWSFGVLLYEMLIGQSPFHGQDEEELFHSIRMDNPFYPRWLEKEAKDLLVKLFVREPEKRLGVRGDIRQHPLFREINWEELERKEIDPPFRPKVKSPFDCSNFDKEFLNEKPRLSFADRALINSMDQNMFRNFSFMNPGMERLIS
Chain of Protein kinase C eta type (Homo sapiens) (P24723 whole entry): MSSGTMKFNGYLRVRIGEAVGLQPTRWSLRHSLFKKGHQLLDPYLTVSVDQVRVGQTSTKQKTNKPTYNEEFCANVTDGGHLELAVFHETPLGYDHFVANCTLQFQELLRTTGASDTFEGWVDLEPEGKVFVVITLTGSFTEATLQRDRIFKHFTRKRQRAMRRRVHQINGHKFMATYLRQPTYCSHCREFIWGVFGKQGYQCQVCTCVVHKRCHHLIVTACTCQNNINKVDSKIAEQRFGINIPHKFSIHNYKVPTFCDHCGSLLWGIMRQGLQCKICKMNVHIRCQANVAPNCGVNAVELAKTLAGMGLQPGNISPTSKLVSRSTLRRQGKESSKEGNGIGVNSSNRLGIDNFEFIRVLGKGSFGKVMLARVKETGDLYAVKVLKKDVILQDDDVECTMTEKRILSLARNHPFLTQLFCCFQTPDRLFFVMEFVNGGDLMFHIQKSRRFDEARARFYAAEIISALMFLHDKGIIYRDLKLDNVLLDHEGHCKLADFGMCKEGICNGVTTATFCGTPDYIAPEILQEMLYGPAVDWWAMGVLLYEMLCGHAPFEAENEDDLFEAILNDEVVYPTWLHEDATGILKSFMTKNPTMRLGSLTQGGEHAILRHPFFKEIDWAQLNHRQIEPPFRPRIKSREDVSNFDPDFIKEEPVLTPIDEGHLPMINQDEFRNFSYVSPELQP

| Compound | residual activity [1] [%] | residual activity [2] [%] | residual activity [3] [%] | residual activity [4] [%] | residual activity [5] | residual activity [6] [%] | residual activity [7] [%] | residual activity [8] [%] | residual activity [9] [%] | residual activity [10] [%] | residual activity [11] [%] | residual activity [12] [%] | residual activity [13] [%] | residual activity [14] [%] | residual activity [15] [%] | residual activity [16] [%] | residual activity [17] [%] | residual activity [18] [%] | residual activity [19] [%] | residual activity [20] [%] |
| --- | --- | --- | --- | --- | --- | --- | --- | --- | --- | --- | --- | --- | --- | --- | --- | --- | --- | --- | --- | --- |
| O=C1NC(=O)c2cc(Nc3ccc(F)cc3)c(Nc3ccc(F)cc3)cc21 | 91 | 80 | 87 | 62 | 91% (inactive) | 106 | 94 | 72 | 101 | 89 | 98 | 97 | 92 | 73 | 74 | 39 | 90 | 84 | 83 | 41 |
| N#C/C(=C(\N)Sc1ccc(N)cc1)c1ccccc1C(F)(F)F | 76 | 83 | 84 | 77 | 106% (inactive) | 108 | 82 | 68 | 109 | 100 | 97 | 95 | 100 | 33 | 91 | 90 | 68 | 48 | 94 | 95 |
| CN(C)c1ccc(/C=C2\C(=O)Nc3ccccc32)cc1 | 102 | 93 | 117 | 85 | 92% (inactive) | 78 | 96 | 81 | 103 | 114 | 121 | 115 | 65 | 84 | 113 | 65 | 113 | 120 | 97 | 76 |
| COc1cc2ncnc(N3CCN(C(=O)Nc4ccc(Oc5ccccc5)cc4)CC3)c2cc1OC | 98 | 74 | 94 | 108 | 90% (inactive) | 99 | 102 | 66 | 103 | 99 | 99 | 110 | 68 | 72 | 78 | 79 | 88 | 112 | 96 | 127 |

From ChEMBL document CHEMBL2218924, “A broad activity screen in support of a chemogenomic map for kinase signalling research and drug discovery” (Biochem J, 2013)
